According to PMC5540273 (PLoS ONE, 2017):

What was measured:
Details in all cases: concentration: 1 μM, replicates: in singlicate; n = 1
CDK4 = test system: CDK4
CDK5 = test system: CDK5
CDK7 = test system: CDK7
CDK8 = test system: CDK8
CDK9 = test system: CDK9
CDKL1 = test system: CDKL1
CDKL2 = test system: CDKL2
CDKL3 = test system: CDKL3
CDKL5 = test system: CDKL5
CHEK1 = test system: CHEK1
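Further: KINOMEscan kinase panel screen.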

SMILES	%Inh (CDK4)	%Inh (CDK5)	%Inh (CDK7)	%Inh (CDK8)	%Inh (CDK9)	%Inh (CDKL1)	%Inh (CDKL2)	%Inh (CDKL3)	%Inh (CDKL5)	%Inh (CHEK1)
O=C(Nc1n[nH]c2nc(-c3nccs3)c(Br)cc12)C1CCCC1 [SB-742609]	81%	0%	73%	0%	100%	0%	88%	0%	0%	0%
CC(C)(C)c1ccc(C(=O)Nc2cn3cc(-c4cccnc4)ccc3n2)cc1	0%	3%	35%	6%	12%	39%	6%	20%	0%	25%
O=C1NC(=O)C(N2CCc3ccccc32)=C1c1ccccc1Cl [SB-373598]	27%	0%	29%	25%	8%	18%	23%	4%	0%	2%
Cc1c(O)cccc1Nc1ccnc2ccc(C(F)(F)F)cc12.Cl [GW466413]	33%	0%	0%	18%	0%	0%	5%	0%	0%	0%
Fc1cccc(COc2nnc(-c3ccc4c(c3)CCO4)o2)c1	0%	0%	9%	19%	0%	0%	9%	9%	0%	0%
COc1ccccc1CNC(=O)c1cc(C(=O)c2ccccc2C)c[nH]1 [GSK364507]	0%	9%	0%	5%	0%	10%	16%	0%	0%	0%
COc1ccc(CNC(=O)NC2CCN(c3ccnc(Nc4cc(OC)c(OC)c(OC)c4)n3)C2)cc1 (stereo not drawn) [GSK1379748]	36%	0%	0%	51%	0%	15%	20%	0%	0%	0%
Cc1ccccc1-n1cnc2c(N)ncnc21 [SKF-97510]	0%	0%	0%	0%	0%	14%	0%	39%	0%	5%
COc1cc(Nc2nccc(N3CCC(NC(=O)Nc4cc(C)ccc4C)C3)n2)cc(OC)c1OC (stereo not drawn) [GSK1379762]	0%	0%	0%	20%	0%	0%	41%	0%	7%	25%
O=S(=O)(c1ccc(-c2ccnc3[nH]ccc23)cc1)N1CCCC1 [GSK846226]	0%	0%	2%	0%	0%	7%	5%	0%	4%	0%
Cc1cc(NCC(c2ccccc2)c2ccccc2)nc(NCc2ccc(C(F)(F)F)cc2)n1 [GW497681]	0%	0%	0%	28%	0%	0%	12%	0%	0%	0%
CC(=O)Nc1nc2cnc(Nc3cc(NC(=O)c4cccc(CCC#N)c4)ccc3C)nc2s1	2%	12%	39%	5%	0%	0%	29%	0%	4%	0%
Cc1nnc(-c2ccc3occ(-c4ccc(S(C)=O)cc4)c3c2)[nH]1 (stereo not drawn)	0%	0%	0%	0%	0%	0%	0%	0%	12%	0%
O=C(Nc1ccccc1)Nc1cccc(Oc2ccc3nccn3n2)c1	0%	0%	0%	76%	0%	12%	4%	0%	2%	0%
COc1ccc(C2=C(Nc3cccc(C(=O)O)c3)C(=O)NC2=O)cc1 [SB-390765]	51%	16%	3%	0%	1%	0%	37%	0%	13%	0%
COc1cccc(-c2cc(-c3c[nH]nc3-c3ccccn3)ccn2)c1 [GW680338]	31%	0%	0%	44%	0%	0%	0%	23%	0%	0%
Cc1ccc(NC(=O)Nc2cc(C(C)(C)C)nn2-c2ccccc2)cc1 [GSK1014915]	0%	8%	0%	58%	14%	15%	13%	0%	14%	24%
Cc1cccc(-c2nc(Nc3ccc4[nH]ncc4c3)c3ccccc3n2)n1 [GW857175]	0%	3%	8%	0%	0%	0%	7%	4%	18%	4%
